Test results as given in the supplement of paper PMC11732987, “Enantioselective OTUD7B fragment discovery through chemoproteomics screening and high-throughput optimisation” (Communications Chemistry, 2025).

How the values were obtained:
Assay in all cases: log2 ratio of Biotin-Ahx-Ub-VS probe labelling (fragment/DMSO); higher = less target engagement (more negative = stronger competition), active = hit call of the paper (q ≤ 0.05, log2 ratio ≤ -1)
Settings in all cases: compound concentration: 200 uM; treatment time: 3 h
USP34 = USP34 (UniProt Q70CQ2)
Procedure, shortened: (§1)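 Triplicate samples of HEK293T lysate, 495 µg each, received fragment at 200 µM or vehicle for 3 h, followed by Biotin-Ahx-Ub-VS (0.5 µM final) for 1 h. After NeutrAvidin enrichment of labelled DUBs and LysC/trypsin digestion, peptides were run by diaPASEF LC-MS/MS. The values are average log2 fragment/vehicle ratios from global-median-normalised Spectronaut label-free quantities, tested by unpaired t-test on proteins having ≥2 unique peptides.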

USP36 = target: T1, USP36 (UniProt Q9P275)
T1 sequence (whole entry): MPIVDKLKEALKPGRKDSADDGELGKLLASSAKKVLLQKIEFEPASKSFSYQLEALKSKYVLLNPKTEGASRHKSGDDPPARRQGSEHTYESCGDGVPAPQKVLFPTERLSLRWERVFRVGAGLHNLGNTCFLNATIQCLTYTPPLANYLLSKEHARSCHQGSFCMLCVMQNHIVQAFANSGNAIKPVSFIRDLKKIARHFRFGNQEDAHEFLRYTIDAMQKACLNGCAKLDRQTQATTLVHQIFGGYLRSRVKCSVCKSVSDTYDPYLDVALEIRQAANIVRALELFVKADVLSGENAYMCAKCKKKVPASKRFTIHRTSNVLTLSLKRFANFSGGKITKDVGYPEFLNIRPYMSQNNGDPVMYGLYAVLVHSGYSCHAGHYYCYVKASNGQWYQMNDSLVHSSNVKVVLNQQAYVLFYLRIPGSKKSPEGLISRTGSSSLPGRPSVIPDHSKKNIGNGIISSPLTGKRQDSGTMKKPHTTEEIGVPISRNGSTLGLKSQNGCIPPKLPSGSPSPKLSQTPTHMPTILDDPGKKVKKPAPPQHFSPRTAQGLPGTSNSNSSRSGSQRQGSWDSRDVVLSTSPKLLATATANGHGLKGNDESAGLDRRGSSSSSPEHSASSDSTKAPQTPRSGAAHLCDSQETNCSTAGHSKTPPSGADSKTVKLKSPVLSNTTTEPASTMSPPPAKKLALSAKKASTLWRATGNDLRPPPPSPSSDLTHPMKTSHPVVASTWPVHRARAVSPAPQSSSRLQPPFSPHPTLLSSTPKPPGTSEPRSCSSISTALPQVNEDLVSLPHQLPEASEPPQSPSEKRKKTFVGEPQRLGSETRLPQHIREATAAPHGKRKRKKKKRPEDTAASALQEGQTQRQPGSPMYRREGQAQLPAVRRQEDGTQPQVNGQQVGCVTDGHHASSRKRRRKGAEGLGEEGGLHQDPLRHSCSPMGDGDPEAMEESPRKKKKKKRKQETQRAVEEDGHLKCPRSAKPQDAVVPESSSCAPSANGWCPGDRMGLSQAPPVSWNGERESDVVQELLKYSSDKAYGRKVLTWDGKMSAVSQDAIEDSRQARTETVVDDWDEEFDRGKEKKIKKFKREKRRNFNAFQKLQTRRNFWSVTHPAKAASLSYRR
Procedure, shortened: as §1

USP38 = target: T2, USP38 (UniProt Q8NB14)
T2 sequence (whole entry): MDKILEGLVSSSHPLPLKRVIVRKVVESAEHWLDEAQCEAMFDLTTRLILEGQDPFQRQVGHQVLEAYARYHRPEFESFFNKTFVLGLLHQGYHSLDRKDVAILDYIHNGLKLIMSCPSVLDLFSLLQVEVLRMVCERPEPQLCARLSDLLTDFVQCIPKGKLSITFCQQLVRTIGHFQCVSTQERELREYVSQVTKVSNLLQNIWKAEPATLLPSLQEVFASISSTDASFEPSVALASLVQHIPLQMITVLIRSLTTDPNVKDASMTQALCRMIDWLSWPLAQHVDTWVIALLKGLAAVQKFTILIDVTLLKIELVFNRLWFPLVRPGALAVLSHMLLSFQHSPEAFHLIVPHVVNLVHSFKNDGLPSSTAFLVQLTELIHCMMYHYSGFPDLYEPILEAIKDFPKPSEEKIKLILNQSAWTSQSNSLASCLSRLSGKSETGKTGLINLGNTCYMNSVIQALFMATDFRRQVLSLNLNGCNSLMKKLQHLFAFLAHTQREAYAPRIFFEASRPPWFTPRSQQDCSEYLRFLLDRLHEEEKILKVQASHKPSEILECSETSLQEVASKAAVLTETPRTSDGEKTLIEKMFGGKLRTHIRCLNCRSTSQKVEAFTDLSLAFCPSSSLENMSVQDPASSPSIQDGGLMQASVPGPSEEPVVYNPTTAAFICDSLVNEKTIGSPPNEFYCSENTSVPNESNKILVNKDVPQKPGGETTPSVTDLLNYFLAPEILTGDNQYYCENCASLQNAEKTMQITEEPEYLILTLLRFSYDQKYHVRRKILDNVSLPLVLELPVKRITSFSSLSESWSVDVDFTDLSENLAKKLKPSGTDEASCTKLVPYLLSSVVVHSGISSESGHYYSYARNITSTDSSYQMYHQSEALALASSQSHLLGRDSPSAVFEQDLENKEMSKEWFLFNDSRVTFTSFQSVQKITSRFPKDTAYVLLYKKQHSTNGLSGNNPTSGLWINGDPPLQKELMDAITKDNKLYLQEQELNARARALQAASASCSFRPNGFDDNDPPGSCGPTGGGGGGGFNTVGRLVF
Procedure, shortened: as §1

USP39 = target: T3, USP39 (UniProt Q53GS9)
T3 sequence (whole entry): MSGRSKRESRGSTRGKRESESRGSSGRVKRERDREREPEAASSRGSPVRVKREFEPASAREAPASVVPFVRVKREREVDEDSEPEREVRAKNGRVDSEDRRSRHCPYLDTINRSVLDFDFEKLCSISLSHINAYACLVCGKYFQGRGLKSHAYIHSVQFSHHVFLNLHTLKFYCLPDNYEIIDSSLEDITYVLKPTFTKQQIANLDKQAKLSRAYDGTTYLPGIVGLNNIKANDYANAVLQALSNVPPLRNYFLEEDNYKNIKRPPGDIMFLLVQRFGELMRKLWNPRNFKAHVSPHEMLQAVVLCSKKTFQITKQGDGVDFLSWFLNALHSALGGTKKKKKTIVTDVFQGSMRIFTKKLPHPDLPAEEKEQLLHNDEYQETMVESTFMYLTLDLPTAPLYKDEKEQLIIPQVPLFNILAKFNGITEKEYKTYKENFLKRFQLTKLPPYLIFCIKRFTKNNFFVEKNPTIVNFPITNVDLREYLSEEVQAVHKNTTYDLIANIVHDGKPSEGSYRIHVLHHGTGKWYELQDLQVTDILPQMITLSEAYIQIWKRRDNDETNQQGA
Procedure, shortened: as §1

USP4 = target: T4, USP4 (UniProt Q13107)
T4 sequence (whole entry): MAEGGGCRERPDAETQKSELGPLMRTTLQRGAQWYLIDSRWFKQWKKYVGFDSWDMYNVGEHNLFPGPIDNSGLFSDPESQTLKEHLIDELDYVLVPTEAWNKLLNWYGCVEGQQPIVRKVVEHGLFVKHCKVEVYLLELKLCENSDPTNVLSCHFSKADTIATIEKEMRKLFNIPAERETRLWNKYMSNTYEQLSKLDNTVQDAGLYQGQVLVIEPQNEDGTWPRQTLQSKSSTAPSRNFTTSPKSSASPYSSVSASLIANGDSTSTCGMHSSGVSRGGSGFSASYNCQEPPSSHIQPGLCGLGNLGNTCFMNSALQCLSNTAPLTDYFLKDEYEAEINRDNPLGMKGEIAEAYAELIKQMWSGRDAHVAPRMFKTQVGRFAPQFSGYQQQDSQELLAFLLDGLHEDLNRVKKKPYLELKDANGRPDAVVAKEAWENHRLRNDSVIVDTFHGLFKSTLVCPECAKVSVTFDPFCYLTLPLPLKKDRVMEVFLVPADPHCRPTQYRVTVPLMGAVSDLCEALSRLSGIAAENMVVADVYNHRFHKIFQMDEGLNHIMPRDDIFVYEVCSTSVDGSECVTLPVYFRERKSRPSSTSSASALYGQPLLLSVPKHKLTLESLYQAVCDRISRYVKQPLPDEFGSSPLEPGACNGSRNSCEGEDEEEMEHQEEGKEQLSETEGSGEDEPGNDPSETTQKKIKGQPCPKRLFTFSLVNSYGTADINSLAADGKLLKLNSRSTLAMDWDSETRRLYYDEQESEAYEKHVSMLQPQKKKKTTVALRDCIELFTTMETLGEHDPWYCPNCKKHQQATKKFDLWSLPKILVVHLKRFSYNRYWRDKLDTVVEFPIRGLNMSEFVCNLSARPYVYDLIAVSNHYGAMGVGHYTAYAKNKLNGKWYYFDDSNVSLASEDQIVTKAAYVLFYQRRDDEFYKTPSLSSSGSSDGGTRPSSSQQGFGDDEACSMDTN
Procedure, shortened: as §1

Measured: log2 ratio of Biotin-Ahx-Ub-VS probe labelling

USP34, sequence (Q70CQ2 whole entry, the tested form may be a part): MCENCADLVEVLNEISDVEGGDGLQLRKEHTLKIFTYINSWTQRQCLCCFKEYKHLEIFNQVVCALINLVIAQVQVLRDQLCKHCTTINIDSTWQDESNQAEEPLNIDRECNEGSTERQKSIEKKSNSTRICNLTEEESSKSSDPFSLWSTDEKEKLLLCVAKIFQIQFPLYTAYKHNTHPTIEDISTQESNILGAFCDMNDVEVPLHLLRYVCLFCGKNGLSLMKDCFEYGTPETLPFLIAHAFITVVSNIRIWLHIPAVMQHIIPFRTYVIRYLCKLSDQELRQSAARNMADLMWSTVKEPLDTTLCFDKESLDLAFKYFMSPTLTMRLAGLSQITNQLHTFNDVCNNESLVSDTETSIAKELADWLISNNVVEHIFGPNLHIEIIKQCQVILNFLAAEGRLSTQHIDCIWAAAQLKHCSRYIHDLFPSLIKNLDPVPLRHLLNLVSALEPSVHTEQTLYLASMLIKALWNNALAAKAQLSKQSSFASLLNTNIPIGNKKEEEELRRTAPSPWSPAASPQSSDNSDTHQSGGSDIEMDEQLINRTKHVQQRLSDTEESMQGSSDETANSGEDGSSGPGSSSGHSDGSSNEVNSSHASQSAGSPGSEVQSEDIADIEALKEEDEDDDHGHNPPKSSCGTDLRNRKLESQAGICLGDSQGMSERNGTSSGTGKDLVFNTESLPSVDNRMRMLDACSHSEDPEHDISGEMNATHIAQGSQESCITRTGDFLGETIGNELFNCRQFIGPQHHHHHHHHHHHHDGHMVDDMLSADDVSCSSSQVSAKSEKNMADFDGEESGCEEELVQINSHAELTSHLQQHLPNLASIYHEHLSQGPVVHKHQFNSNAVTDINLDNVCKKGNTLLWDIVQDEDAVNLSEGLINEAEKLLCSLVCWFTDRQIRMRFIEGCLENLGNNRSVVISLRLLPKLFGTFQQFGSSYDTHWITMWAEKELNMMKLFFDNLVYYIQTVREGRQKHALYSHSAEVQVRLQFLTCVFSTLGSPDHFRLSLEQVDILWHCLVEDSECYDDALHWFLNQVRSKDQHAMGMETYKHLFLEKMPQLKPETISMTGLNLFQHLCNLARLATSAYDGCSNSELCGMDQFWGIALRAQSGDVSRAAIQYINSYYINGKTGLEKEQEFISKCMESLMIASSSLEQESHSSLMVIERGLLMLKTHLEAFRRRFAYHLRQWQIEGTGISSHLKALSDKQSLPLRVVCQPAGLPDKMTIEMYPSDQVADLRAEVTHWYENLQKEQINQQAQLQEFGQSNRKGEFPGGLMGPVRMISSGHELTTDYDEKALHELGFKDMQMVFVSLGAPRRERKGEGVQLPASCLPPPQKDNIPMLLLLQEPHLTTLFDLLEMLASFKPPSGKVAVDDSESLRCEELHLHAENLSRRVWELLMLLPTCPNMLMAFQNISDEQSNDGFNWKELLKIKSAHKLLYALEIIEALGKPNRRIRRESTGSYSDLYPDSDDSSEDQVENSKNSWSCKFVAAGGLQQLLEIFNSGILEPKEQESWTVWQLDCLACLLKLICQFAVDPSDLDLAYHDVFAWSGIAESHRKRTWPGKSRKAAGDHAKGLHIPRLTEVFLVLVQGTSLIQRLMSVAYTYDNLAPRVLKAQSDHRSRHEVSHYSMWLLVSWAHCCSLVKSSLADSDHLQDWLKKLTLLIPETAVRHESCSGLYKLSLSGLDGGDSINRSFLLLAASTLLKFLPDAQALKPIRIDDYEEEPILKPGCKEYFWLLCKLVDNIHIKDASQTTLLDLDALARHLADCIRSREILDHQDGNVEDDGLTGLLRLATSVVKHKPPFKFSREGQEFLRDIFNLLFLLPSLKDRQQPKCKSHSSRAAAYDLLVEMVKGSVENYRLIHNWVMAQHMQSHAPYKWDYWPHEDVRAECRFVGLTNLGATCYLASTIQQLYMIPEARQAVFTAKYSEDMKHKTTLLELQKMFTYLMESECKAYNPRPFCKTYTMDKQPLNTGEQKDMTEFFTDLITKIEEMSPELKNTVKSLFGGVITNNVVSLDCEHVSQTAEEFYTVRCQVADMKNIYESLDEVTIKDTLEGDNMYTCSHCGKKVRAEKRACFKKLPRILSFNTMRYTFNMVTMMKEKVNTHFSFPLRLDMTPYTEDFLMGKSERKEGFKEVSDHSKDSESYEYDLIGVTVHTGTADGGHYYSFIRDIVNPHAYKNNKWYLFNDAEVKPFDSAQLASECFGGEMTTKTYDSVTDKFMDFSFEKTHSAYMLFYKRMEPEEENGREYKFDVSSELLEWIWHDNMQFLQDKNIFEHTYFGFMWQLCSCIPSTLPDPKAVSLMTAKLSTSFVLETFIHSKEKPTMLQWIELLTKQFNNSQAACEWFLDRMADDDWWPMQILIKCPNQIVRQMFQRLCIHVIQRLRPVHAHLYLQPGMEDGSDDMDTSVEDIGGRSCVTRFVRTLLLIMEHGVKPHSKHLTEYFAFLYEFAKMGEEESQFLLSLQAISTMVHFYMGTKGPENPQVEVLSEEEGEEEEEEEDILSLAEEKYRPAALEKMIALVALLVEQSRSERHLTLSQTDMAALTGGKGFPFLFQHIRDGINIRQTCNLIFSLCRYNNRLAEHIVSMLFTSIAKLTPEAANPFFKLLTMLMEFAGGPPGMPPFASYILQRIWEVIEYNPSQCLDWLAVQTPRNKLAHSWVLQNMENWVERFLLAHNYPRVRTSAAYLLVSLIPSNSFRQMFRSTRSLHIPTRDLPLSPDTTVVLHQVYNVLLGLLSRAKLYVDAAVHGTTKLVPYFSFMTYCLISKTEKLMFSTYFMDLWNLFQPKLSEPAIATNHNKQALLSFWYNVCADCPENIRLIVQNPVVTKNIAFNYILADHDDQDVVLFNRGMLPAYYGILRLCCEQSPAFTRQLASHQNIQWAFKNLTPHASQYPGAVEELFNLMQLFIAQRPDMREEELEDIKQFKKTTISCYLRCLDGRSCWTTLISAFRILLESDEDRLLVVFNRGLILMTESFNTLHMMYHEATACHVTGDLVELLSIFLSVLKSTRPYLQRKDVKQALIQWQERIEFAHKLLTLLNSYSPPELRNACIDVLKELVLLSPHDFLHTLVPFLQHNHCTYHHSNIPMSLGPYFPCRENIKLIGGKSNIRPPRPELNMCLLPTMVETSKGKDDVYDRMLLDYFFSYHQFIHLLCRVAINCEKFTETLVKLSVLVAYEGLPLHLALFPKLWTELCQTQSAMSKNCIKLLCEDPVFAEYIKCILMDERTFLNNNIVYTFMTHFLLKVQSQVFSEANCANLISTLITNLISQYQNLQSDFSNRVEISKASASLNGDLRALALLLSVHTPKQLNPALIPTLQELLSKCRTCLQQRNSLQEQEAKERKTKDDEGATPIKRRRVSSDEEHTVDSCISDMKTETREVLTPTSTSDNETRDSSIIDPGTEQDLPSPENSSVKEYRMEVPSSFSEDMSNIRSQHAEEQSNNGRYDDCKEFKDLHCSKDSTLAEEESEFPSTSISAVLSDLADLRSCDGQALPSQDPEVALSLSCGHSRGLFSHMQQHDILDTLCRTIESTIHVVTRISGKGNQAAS

O=C(CCl)N1CC2(CCOCC2)C1
inactive: USP34 -0.0656 | USP36 -0.243 | USP38 0.103 | USP39 0.364 | USP4 -0.0394
